Results with a measured potency or affinity are listed apart. Calls of active or inactive are those of the source. No rule for the calls is given here.
Target: Plasmodium falciparum protein kinase 6 (PK6, PF3D7_1337100) (UniProt Q8IDW1)
Assay: PfPK6 kinase inhibitors, biochemical, TCAMS library (AID 1159586)
Details: recombinant PfPK6, Kinase-Glo ATP depletion luminescence

Plasmodium falciparum protein kinase 6 (PK6, PF3D7_1337100), sequence (Q8IDW1 1-305): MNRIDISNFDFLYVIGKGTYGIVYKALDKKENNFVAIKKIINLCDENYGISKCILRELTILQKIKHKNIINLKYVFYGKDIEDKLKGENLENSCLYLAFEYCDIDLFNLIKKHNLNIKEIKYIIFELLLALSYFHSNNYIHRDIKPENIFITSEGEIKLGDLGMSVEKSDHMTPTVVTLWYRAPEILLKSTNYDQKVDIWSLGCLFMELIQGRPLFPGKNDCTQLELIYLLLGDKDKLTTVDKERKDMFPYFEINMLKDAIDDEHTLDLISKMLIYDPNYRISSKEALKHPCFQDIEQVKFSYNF

outcome, inactive:
O=C(/C=C/c1ccc(Cl)c(Cl)c1)N1CCC(CCCN2CCC(c3c[nH]c4ccc(O)cc34)CC2)CC1
C=CCOC(=O)N1CCC(CNCc2cccc(-c3ccc(-c4nc5c(C)cccc5[nH]4)cc3)c2)C1 (stereo not given)
CO/C(=C\C=C\c1cc2cc(Cl)c(Cl)cc2[nH]1)C(=O)NC1C[C@H]2CCC[C@@H](C1)N2C (stereo not given in full)
Nc1ncc(-c2ccccc2)cc1-c1nc2cc(Cl)c(F)cc2[nH]1
Cc1cccc2[nH]c(-c3ccc(-c4ccc(CN5CC(C)OC(C)C5)cc4)cc3)nc12 (stereo not given)
CCCCCc1cnc2nc(N)nc(N)c2c1
Nc1cccc(CNCc2cccc(-c3ccc(-c4nc5ccccc5[nH]4)cc3)c2)c1
CCCC(CCC)n1ccc2c3c(N)nc(N)nc3ccc21
COc1cccc(OC)c1C(=O)N1CCC2(CC1)C(=O)N(CC(=O)NC1CCCCC1)CN2c1ccccc1
Cc1cc(N[C@@H](Cc2ccccc2)C(=O)NCc2cccs2)nc(NCCc2ccccn2)n1
OCC1CCN(Cc2ccc(-c3ccc(-c4nc5ccccc5[nH]4)cc3)cc2)CC1
COc1cc(C(=O)N2COCC(CCCN3CCC(N4CCCC4)CC3)(c3ccc(Cl)c(Cl)c3)C2)cc(OC)c1OC (stereo not given)
COc1ccc2c(CCNc3nc(SC)ncc3C(=O)NCCc3ccc(F)cc3)c[nH]c2c1
CCn1c(C2CCN(CCC3CCN(C(=O)/C=C/c4ccc(Cl)c(Cl)c4)CC3)CC2)nc2ccccc21
CCN(CC)CCN(Cc1ccc(-c2ccc(C(F)(F)F)cc2)cc1)C(=O)Cn1c(/C=C/c2ccco2)nc(=O)c2ccccc21

From PubChem BioAssay
